# Measurements: PubChem BioAssay (EPA / NIEHS)
# “And” between values parts separate entries of the source, which are not always exact repeats. Identical values can stand only once. A structure can be active in one record and inactive in another. The source made the active and inactive calls. Rule for the calls: active = hit-call score of the fitted dose curve at least 0.9, where 1 is the maximum; inactive = score below 0.9.
# Read-out: Interleukin 6 Receptor (IL6R), IL6R (gene 3570)
# Assay: LTEA_HepaRG_IL6R: Life Technologies and Expression Analysis (LTEA) Assay for Interleukin 6 Receptor (IL6R) using HepaRG (AID 2283510);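 for AC50: TaqMan qRT-PCR signal normalized to ACTB GAPDH and POLR2A housekeeping genes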
# Details: mRNA level, 48 h; actives raise or lower the signal
# Method: LTEA_HepaRG is a cell based, multiplexed-readout assay that uses HepaRG, a human liver cell line, with measurements taken at 48 hours after chemical dosing on a 96-well plate.LTEA_HepaRG_IL6R is one of 102 assay component(s) measured in the LTEA HepaRG cell culture assay. It is a marker of Inflammation.Data from the assay component LTEA_HepaRG_IL6R was analyzed into 1 endpoint. This assay endpoint, LTEA_HepaRG_IL6R, was analyzed with bidirectional fitting relative to DMSO as the negative control and baseline of activity. Using a type of inducible reporter, measures of mRNA induction for gain or loss-of-signal activity can be used to understand regulation of transcription factor activity. To generalize the intended target to other relatable targets, this assay endpoint is annotated to the cytokine receptor intended target family, where the subfamily is JAK-STAT cytokine receptor.
# A total of 1060 chemcials from the ToxCast library were tested in eight-point concentration-response experiments. Cell culture and cytotoxicity assays were conducted at Thermo Fisher Scientific's Custom Services facility (Madison, WI). A single lot of human HepaRG cells (Thermo Fisher Scientific, Frederick, MD) was used for the cell culture experiments. 96-well format collagen type I coated plates of human HepaRG cells were prepared using established methods. Briefly, cryopreserved HepaRG cells were thawed, plated at a density of approximately 100,000 cells/well in HepaRG Thaw, Plate, and General Purpose media (HPRG770, Thermo Fisher Scientific), and incubated for 48 hours. 0.5% DMSO was selected as vehicle control to balance the requisite need of DMSO in HepaRG cultures to maintain differentiation (for example, baseline metabolism, proportions of hepatocytes vs. cholangiocytes), while enabling further hepatic receptor pathway activation (for example, PXR and CAR) in response to chemical exposure. 48 hours after plating, the culture medium was replaced with HepaRG Serum-Free Incudtion Media. Cells were exposed to each test chemical in duplicate and maintained in CO2 incubators for another 48 hours. Chemical plates were thawed to room temperature and 200x concentrations of treatment groups were prepared. 8-point conentration-reponse curves were made with the highest exposure at 100 uM, followed by half-log dilutions, all in 0.5% DMSO. Each test plate contained variouse controls, induction positive controls (1mM phenobarbital), cytotoxicity positive controls ([…] aflatoxin B1), vehicle controls (0.5% DMSO), and total lysis controls (0.5% DMSO). Cell morphology images were taken using an Essen IncuCyte FLR automated microscope, with six 96-well plates imaged in about 24 minutes. Images were captured and exported and JPEG files. Spent culture media was transfered to black-well plates for the LDH assay, and remaining media was sorted at -80 C for later use. Cells were treated with RLT buffer and frozen until shipped for gene expression analysis. Total RNA was isolated from the cell suspension in 75 uL of Buffer RLT (Qiagen, Germantown, MD 20874) by Quintiles/Expression Analysis (Durham, NC) using a custom isolation procedure. Total RNA from each plate well was transferred to a preamplification plate. Fluidigm's 96.96 Dynamic ArrayTM (Fluidigm, Amsterdam, the Netherlands) technology was used for gene expression analyses by quantitative reverse transcription polymerase chain reaction (qRT-PCR, performed by Quintiles/Expression Analysis, Durham, NC)89. Standard TaqManTM Assays (Applied Biosystems/ThermoFisher Scientific, Foster City, CA) were used to assess the expression of 93 genes selected based on their selectivity and sensitivity to important hepatic receptors known to be modulated by environmental chemicals; importance in human hepatocyte functionality; and hepatotoxicity. […]
SMILES,AC50,outcome
CCOCN(C(=O)CCl)c1c(C)cccc1CC,50 µM (active),–
Clc1ccccc1-c1nnc(-c2ccccc2Cl)nn1,–,inactive
O=S(=O)(O)C(F)(F)C(F)(F)C(F)(F)C(F)(F)C(F)(F)C(F)(F)C(F)(F)C(F)(F)F,82.9 µM (active) and 90 µM (active),inactive
CNC(=O)Oc1ccccc1OC(C)C,–,inactive
CC(C)(C)C(O)/C(=C\c1ccc(Cl)cc1Cl)n1cncn1 (stereo not given),50 µM (active),–
CC(C)(C)C(O)C(Oc1ccc(Cl)cc1)n1cncn1 (stereo not given),50 µM (active),inactive
CCC(C)(C)C(=O)OC1=C(c2ccc(Cl)cc2Cl)C(=O)OC12CCCCC2,–,inactive
CCOC1Oc2ccc(OS(C)(=O)=O)cc2C1(C)C (stereo not given),60.7 µM (active),–
O=[N+]([O-])c1c(Cl)c(Cl)c(Cl)c(Cl)c1Cl,–,inactive
CCN(CC)C(=O)SCc1ccc(Cl)cc1,–,inactive
COP(=O)(OC)OC=C(Cl)Cl,–,inactive
O=C(O)CCCOc1ccc(Cl)cc1Cl,–,inactive
CC(C)N(C(=O)COc1nnc(C(F)(F)F)s1)c1ccc(F)cc1,–,inactive
CNC(=O)CSP(=S)(OC)OC,–,inactive
CCCN(CCOc1c(Cl)cc(Cl)cc1Cl)C(=O)n1ccnc1,87.1 µM (active),–
CC1(C)C(C=C(Cl)Cl)C1C(=O)OC(C#N)c1ccc(F)c(Oc2ccccc2)c1 (stereo not given),–,inactive
N#CN,–,inactive
CCC(C)(NC(=O)c1cc(Cl)c(C)c(Cl)c1)C(=O)CCl (stereo not given),–,inactive

SMILES,AC50,outcome
O=C1c2ccccc2C(=O)N1SC(Cl)(Cl)Cl,–,inactive
CC1(c2ccc(Oc3ccccc3)cc2)OC(=O)N(Nc2ccccc2)C1=O (stereo not given),–,inactive
O=[N+]([O-])/N=C1\NCCN1Cc1ccc(Cl)nc1,39 µM (active),–
CCC(C)Nc1c([N+](=O)[O-])cc(C(C)(C)C)cc1[N+](=O)[O-] (stereo not given),–,inactive
N#Cc1c(Cl)c(Cl)c(Cl)c(C#N)c1Cl,–,inactive
CNC(=O)Oc1cccc(N=CN(C)C)c1,–,inactive
CNC(=O)/C=C(\C)OP(=O)(OC)OC,–,inactive
Oc1cc(Cl)ccc1Oc1ccc(Cl)cc1Cl,51 µM (active),inactive
O=S1OCC2C(CO1)C1(Cl)C(Cl)=C(Cl)C2(Cl)C1(Cl)Cl (stereo not given),11.4 µM (active),–
OCCOc1ccccc1,–,inactive
ClC1C(Cl)C(Cl)C(Cl)C(Cl)C1Cl (stereo not given),–,inactive
COc1nn(CSP(=S)(OC)OC)c(=O)s1,–,inactive
C#CCN1C(=O)COc2cc(F)c(N3C(=O)C4=C(CCCC4)C3=O)cc21,–,inactive
COP(=S)(OC)Oc1ccc(SC)c(C)c1,–,inactive
O=C(Nc1ccccc1)Nc1cnns1,–,inactive
CC(C)OC(=O)Nc1cccc(Cl)c1,–,inactive
O=C(O)C(F)(F)C(F)(F)C(F)(F)C(F)(F)C(F)(F)C(F)(F)C(F)(F)F,–,inactive
Oc1ccc(Cl)cc1Cc1ccccc1,83.6 µM (active),inactive
